BAZ2B inh: BAZ2B (human) inhibition. Potency, µM (highest dose often 114 µM), for the others: top-dose activity change, negative = inhibition, most hits filed as inhibitors. Q9UIF8. AID 504333. 360,000 tested, 4.4% active. AlphaScreen BAZ2B-H3K14Ac peptide displacement; also: potency is read from the fitted curve at half-maximal effect; % is scaled to controls: 0 for no effect and ±100 for the full control effect; nearly all actives have a fitted effect of over 60% in size
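BAZ2B (50 nM) with biotin-H3(5-23)K14Ac peptide (50 nM) in PBS pH 7.4, 0.01% Tween-20, preformed 30 min, then compound 30 min at room temperature; top concentration 110uM. AlphaScreen streptavidin donor/nickel chelate acceptor beads (10 ug/mL final), 20 min dark, signal read.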
Six1-Eya2 blk: Six1/Eya2 interaction inhibition; AID 651725; 360,000 tested, 0.56% active; activity change, % (no concentration beside the values); AlphaScreen GST-Six1/His-Eya2 binding, biochemical; active compounds read low; in the data active = activity change below about -65%; inconclusive = mostly about -30% to -63%; also: % is scaled to controls: 0 for no effect and ±100 for the full control effect
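GST-Six1 + His-Eya2 (5X stock: 250/500 nM); Tris pH 8.0, 300 mM NaCl, 0.05% BSA, 0.02% Tween 20; GSH donor/Ni acceptor beads; 1 h 37 °C dark; AlphaScreen readout.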
G9a block: inhibitors of human histone lysine methyltransferase G9a; Q96KQ7; G9a H3K9 monomethylation, AlphaScreen, 2 h; Potency, µM (highest dose often 102 µM), inactives show at the top dose activity, negative = inhibition, hits mostly inhibitors; 350,000 tested, 8.8% active; AID 504332; also: potency is read from the fitted curve at half-maximal effect; % is scaled to controls: 0 for no effect and ±100 for the full control effect; nearly all actives have a fitted effect of over 75% in size
Target sequence (Q96KQ7 913-1193 limits assumed): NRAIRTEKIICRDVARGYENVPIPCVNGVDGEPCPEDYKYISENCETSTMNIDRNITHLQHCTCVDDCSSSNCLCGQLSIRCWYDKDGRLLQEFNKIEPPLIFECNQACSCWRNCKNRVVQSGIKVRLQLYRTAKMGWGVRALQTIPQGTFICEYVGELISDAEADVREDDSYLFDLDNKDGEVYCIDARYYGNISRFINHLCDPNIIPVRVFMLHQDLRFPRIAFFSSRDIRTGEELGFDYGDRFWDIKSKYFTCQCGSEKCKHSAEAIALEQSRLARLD
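Readings reflect AlphaScreen signal from monomethyl-H3K9 antibody detection. HMT at 20 nM; substrate b-H3K9 500 nM; cofactor SAM 20 uM; 2 h RT reaction; compounds tested as titrations in qHTS with 15 min preincubation.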
CtBP-E1A blk: inhibitors of CtBP/E1A interaction. AlphaScreen GST-E1A/His-CtBP binding, 1536-well; active compounds read low. activity change, % (test concentration not listed). 340,000 tested, 0.49% active; in the data active = activity change below about -65%; inconclusive = mostly about -30% to -63%; also: % is scaled to controls: 0 for no effect and ±100 for the full control effect
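Protein mix (5X: 125 nM each GST-E1A, His-CtBP) was incubated with pinned compound 2 h at 37 deg C in dark, in 50 mM Tris pH 8.0 buffer with 300 mM NaCl. Glutathione donor and nickel acceptor beads followed; AlphaScreen signal read after 1 h.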
HP1b chromo inh: blocks HP1-beta chromodomain binding to methylated histone tails | P83916 | AlphaScreen HP1-beta / biotin-H3K9me3 peptide binding | Potency, µM (series often up to 114 µM), inactives show at the highest dose activity change, negative = inhibition, most hits filed as inhibitors | 390,000 tested, 0.56% active; also: potency is read from the fitted curve at half-maximal effect; nearly all actives have a fitted effect of over 70% in size
Target sequence (P83916 whole entry, looked up): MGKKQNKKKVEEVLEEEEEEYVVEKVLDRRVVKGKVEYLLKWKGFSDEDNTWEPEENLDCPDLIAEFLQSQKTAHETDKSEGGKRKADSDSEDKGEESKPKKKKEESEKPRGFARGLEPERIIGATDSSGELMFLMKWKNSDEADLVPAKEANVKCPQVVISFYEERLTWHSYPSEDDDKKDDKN
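Compound inhibition of the preformed complex between 50 nM HP1-beta and 50 nM biotinylated H3K9me3 peptide was read by AlphaScreen. Buffer was PBS pH 7.4 with 0.01% Tween-20. Incubations ran 30 min at room temperature, with 10 ug/mL donor/acceptor beads.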
JMJD2A Tudor inh: inhibitors of human JMJD2A Tudor domain | AID 504339 | Potency, µM (titrated, usually from 114 µM), inactives show top-dose activity change, negative = inhibition, hits mostly inhibitors | O75164 | 390,000 tested, 4.4% active | AlphaScreen JMJD2A-Tudor / H3K4me3 peptide binding; also: potency is read from the fitted curve at half-maximal effect; % is scaled to controls: 0 for no effect and ±100 for the full control effect; nearly all actives have a fitted effect of over 50% in size
Numbers without * were called inactive; [ ] = remark or other dose. A selection: hits, their analogues and other compounds. The true share with any hit is near 10%. Unless noted, calls follow the shape of the dose curve; as a rule, active = well fitted inhibition curve with a large enough effect; inconclusive = small, poorly fitted or top-dose-only effect; inactive = no such curve, though single readings can be large or run the other way.

What do the screens show for `CCOc1ccc(C(=O)/C=C/c2ccc(OC)c(OC)c2)cc1`?
BAZ2B inh: -15%; Six1-Eya2 blk: -3; G9a block: inconclusive; CtBP-E1A blk: 1; HP1b chromo inh: 22%; JMJD2A Tudor inh: -10%

Results for CCn1c(SCC(=O)NC2=NCCS2)nnc1C(C)NC(=O)c1ccccc1Br (stereo not given) ?
BAZ2B inh: 0%; Six1-Eya2 blk: 2; G9a block: 0%; CtBP-E1A blk: 1; HP1b chromo inh: -6%; JMJD2A Tudor inh: -10%

How did CC1CC(C)CN(S(=O)(=O)c2ccc(C(=O)Nc3nnc(-c4cccs4)o3)cc2)C1 (stereo not given) do in these assays?
BAZ2B inh: inconclusive; Six1-Eya2 blk: -8; G9a block: -5%[59 µM]; CtBP-E1A blk: -3; HP1b chromo inh: 35%; JMJD2A Tudor inh: -26%

Results for COc1ccc(N2CCN(C(=O)c3ccc4c(c3)NC(=O)C(CSCc3c(F)cccc3Cl)N4)CC2)cc1 (stereo not given) ?
BAZ2B inh: -33%[57.1 µM]; G9a block: 32µM*

How did O=C1NCCN1Cc1ccccc1 do in these assays?
BAZ2B inh: 7%; Six1-Eya2 blk: 3; G9a block: 8%; CtBP-E1A blk: 0; HP1b chromo inh: 9%; JMJD2A Tudor inh: 9%

How did Cc1cc(/N=C/C=C2\N(C)c3ccccc3C2(C)C)n(CCC#N)n1 do in these assays?
BAZ2B inh: inconclusive; Six1-Eya2 blk: -15; G9a block: 50µM*; CtBP-E1A blk: 10; HP1b chromo inh: 0%; JMJD2A Tudor inh: inconclusive

Results for CCN1CCN(CC#CCOc2ccccc2OC)CC1 ?
BAZ2B inh: 22µM*; Six1-Eya2 blk: 1; G9a block: -47%[0.501 µM]; CtBP-E1A blk: -4; HP1b chromo inh: inconclusive; JMJD2A Tudor inh: 0.79µM*

Results for C=C(C)C(=O)Oc1ccc(N=Nc2ccc(C)cc2)ccc1=O ?
Six1-Eya2 blk: inconclusive; CtBP-E1A blk: -11; HP1b chromo inh: 10µM*; JMJD2A Tudor inh: 3.5µM*

Results for Cc1ccc(/C=C2/C(=O)c3ccc(C(=O)O)cc3C2=O)o1 ?
BAZ2B inh: 11µM*; Six1-Eya2 blk: inconclusive; CtBP-E1A blk: 5; HP1b chromo inh: 71µM*; JMJD2A Tudor inh: 28µM*

How did CC(C)c1ccc(NC(=S)NCCc2c[nH]c3ccccc23)cc1 do in these assays?
BAZ2B inh: 35µM*; Six1-Eya2 blk: -23; G9a block: 45µM*; CtBP-E1A blk: -17; HP1b chromo inh: inconclusive; JMJD2A Tudor inh: inconclusive

Results for CO[C@@]1(NC(=O)Cc2cccs2)C(=O)N2C(C(=O)O)=C(COC(N)=O)CSC21 (stereo not given in full) ?
G9a block: -29%[2.33 µM]

How did COc1ccc(/C=N/n2c(-c3n[nH]c4c3CCC4)n[nH]c2=S)c(OC)c1OC do in these assays?
BAZ2B inh: -10%; Six1-Eya2 blk: -2; G9a block: 1.3µM*; HP1b chromo inh: inconclusive; JMJD2A Tudor inh: 4.5µM*

Results for Cc1ccc2nc(NC(=O)C3CCCN3C(=O)OC(C)(C)C)sc2c1 (stereo not given) ?
BAZ2B inh: -14%; Six1-Eya2 blk: -5; G9a block: -4%; CtBP-E1A blk: 2; HP1b chromo inh: 17%; JMJD2A Tudor inh: -7%

How did COc1cccc(C(=O)Nc2ccc(-n3nncc3-c3ccccc3)cc2)c1OC do in these assays?
BAZ2B inh: -22%; G9a block: 4%[59 µM]; HP1b chromo inh: -13%; JMJD2A Tudor inh: inconclusive

What do the screens show for `COc1ccc(N=Nc2c(C)[nH][nH]c2=O)cc1`?
BAZ2B inh: 56µM*; Six1-Eya2 blk: -2; G9a block: inconclusive; CtBP-E1A blk: -16; HP1b chromo inh: -30%; JMJD2A Tudor inh: -34%

How did CN(C)/C=C1\NC(=S)N(c2ccc(Cl)cc2)C1=O do in these assays?
BAZ2B inh: inconclusive; Six1-Eya2 blk: -3; G9a block: 5.6µM*; CtBP-E1A blk: -1; HP1b chromo inh: inconclusive; JMJD2A Tudor inh: 45µM*

Results for CN1CCS/C1=C/C=C1\SC(=S)N(CC(=O)O)C1=O ?
BAZ2B inh: 50µM*; Six1-Eya2 blk: -7; G9a block: 45µM*; CtBP-E1A blk: -4; HP1b chromo inh: -4%; JMJD2A Tudor inh: inconclusive

How did CSc1nc2c([nH]1)c(=S)n(C)c(=O)n2C do in these assays?
Six1-Eya2 blk: -3; CtBP-E1A blk: -6; HP1b chromo inh: 30%[57 µM]; JMJD2A Tudor inh: -3%

Results for CC1CCCCN1c1cc2c(cc1F)c(=O)c(S(=O)(=O)c1ccccc1)cn2Cc1ccccc1 (stereo not given) ?
BAZ2B inh: 6%; G9a block: 5%[59 µM]; HP1b chromo inh: 49%; JMJD2A Tudor inh: -25%

Results for O=C1CCCCC2CCCCN12 (stereo not given) ?
G9a block: 36%[135 µM]

How did CCCCn1c(=S)[nH]c2ccc(N3CCOCC3)cc2c1=O do in these assays?
BAZ2B inh: -17%; G9a block: 20µM*

What do the screens show for `C=CCc1ccc(OCC(O)CN2CCC(Cc3ccccc3)CC2)c(OC)c1` (stereo not given)?
BAZ2B inh: -29%; Six1-Eya2 blk: 3; G9a block: inconclusive; CtBP-E1A blk: -10; HP1b chromo inh: -10%; JMJD2A Tudor inh: -32%

How did COc1ccc(C(=O)NCCNc2nc3cc(C)cc(C)c3cc2C#N)nc1 do in these assays?
Six1-Eya2 blk: 0; CtBP-E1A blk: 3

How did CCN(CC)c1ccc(N2C(=O)/C(=C/c3cccs3)SC2=S)cc1 do in these assays?
BAZ2B inh: -33%; Six1-Eya2 blk: -5; G9a block: inconclusive; CtBP-E1A blk: -17; HP1b chromo inh: -1%; JMJD2A Tudor inh: -21%

What do the screens show for `Cc1ccc(-c2nc(C#N)c(NCc3ccco3)o2)cc1`?
BAZ2B inh: -31%; Six1-Eya2 blk: -11; G9a block: -28%[59 µM]; CtBP-E1A blk: -2; HP1b chromo inh: 4%; JMJD2A Tudor inh: 4%

Results for COc1cc(/C=N/Nc2ccccc2)ccc1OC(=O)c1cccs1 ?
BAZ2B inh: 16%; Six1-Eya2 blk: -10; G9a block: 28µM*; CtBP-E1A blk: -13; HP1b chromo inh: 23%; JMJD2A Tudor inh: -13%

Results for CCOc1ccc(C(=O)CSc2nnc(N)s2)cc1 ?
BAZ2B inh: 0%; Six1-Eya2 blk: -2; G9a block: 32µM*; CtBP-E1A blk: 3; HP1b chromo inh: 30%; JMJD2A Tudor inh: -5%
